ROC1-CUL1 inh: blocks human RBX1-Cullin-1 di-ubiquitin formation; P62877+Q13616; in vitro K48 di-Ub FRET, acceptor:donor ratio, 45 min; inhibition, % at 10 µM; 0.6% of 140,000 active; AID 1347404; in the data active = inhibition above about 25%
The depositor's hits bear a star. Many of the other results were omitted from the sample, so hits are more common in it than they were.

SMILES | ROC1-CUL1 inh
Cc1ccc(C(=O)O)cc1-c1ccc(/C=C2\SC(=O)N(Cc3ccccc3)C2=O)o1 | 14
CC1(C)OC2OC(C(O)c3cc(O)c4c(c3O)C(=O)c3ccccc3C4=O)C(C)(O)C2O1 (stereo not drawn) | 65*
CCC(C)NC(=O)c1c2c(nc3ccccc13)C(=O)N(C1CCCCC1)C2 (stereo not drawn) | -1
CC(=O)c1c(C)oc2c1cc(NS(=O)(=O)c1ccc(Br)cc1)c1ccccc12 | 3
CSc1nsc(SCSc2nc(SC)ns2)n1 | 36*
CCOc1ccc2nc(N3C(=O)C(=O)C(C(=O)c4ccc(OC)cc4)C3c3ccc(OCc4ccccc4)c(OC)c3)sc2c1 (stereo not drawn) | -10
Cc1ccc(OCCCCc2c(C)n[nH]c2C)c(C)c1 | -2
CCCCC1(C)OC(=O)C(=Cc2ccc3c(c2)OCO3)C(=O)O1 (stereo not drawn) | -5
Cc1c(C(=O)O)cccc1-n1c(C)cc(/C=N/NC(=O)c2cc3ccccc3o2)c1C | 1
Brc1ccc(-c2nnco2)cc1 | -6
C=CCn1c(Sc2nc3c(C(=O)OCC)nnn3c3ccccc23)nnc1-c1ccccc1 | 5
CC(C)(C)c1ccc(C(=O)Oc2ccc3c(-c4ccccc4C(=O)O)c4ccc(=O)cc-4oc3c2)cc1 | 33*
Cc1cccc(OC(=O)c2ccccc2F)c1C | -3
O=C(c1cccc(C(F)(F)F)c1)N1CCC2(CC1)OCCO2 | -5
CCOC(=O)C1=NN(c2ccccc2)C(=O)/C1=C\c1ccc(F)cc1 | 6
CCCCN1C(=O)C(=C/C=C/c2ccco2)C(=O)N(CCCC)C1=S | 31*
Cc1occc1C(=O)N1CCC(N2CCCC(C(=O)NC3CC3)C2)CC1 (stereo not drawn) | 25*
Cc1ccc(N2C(=O)C3C(C2=O)C2(c4ccc(Cl)cc4)C(=O)C3(c3ccc(Cl)cc3)C(c3ccccc3)=C2c2ccccc2)cc1C (stereo not drawn) | -18
C=CCN1N=C(C)C(C)n2c1nc1c2c(=O)n(CC(=C)C)c(=O)n1C (stereo not drawn) | -11
COc1cc(CC2=NC(=O)N(CC(=O)Nc3cccc(C)c3)C2=O)cc(Cl)c1O | 4
Cc1cc(-c2nc3ncccc3o2)ccc1NC(=O)c1ccccc1C | -15
CCOC(=O)C1(Cc2cccc(OC)c2)CCCN(C(=O)Cn2cnnn2)C1 (stereo not drawn) | 1
CCN(CC1CCN(C2CCN(C)CC2)CC1)C(=O)C1COc2c(cccc2OC)C1 (stereo not drawn) | -6
O=C(Oc1ccc(Sc2ccc(O)cc2)cc1)c1ccco1 | 2
O=C1NN(c2ccc(I)cc2)C(=O)/C1=C\c1ccccc1 | 3
SMILES | ROC1-CUL1 inh
COc1cc(NCCCCCCCN)c2ncccc2c1 | -3
CCOC(=O)C1=C(C)N=c2s/c(=C/c3cc(Br)c(O)c(Br)c3)c(=O)n2C1c1ccc(Cl)cc1 (stereo not drawn) | 83*
CCOc1cc(/C=C2/SC(=S)N(C(CCC(=O)O)C(=O)O)C2=O)ccc1O (stereo not drawn) | 14
N#CC1C(=N)Oc2n[nH]c(-c3ccccc3)c2C1c1cccc(OCc2ccccc2F)c1 (stereo not drawn) | 9
Cc1ccc2occ(/C=N\NC(=O)COc3ccccc3-c3ccnn3-c3ccccc3)c(=O)c2c1 | 3
NC1=NC(c2ccncc2)C(c2ccc(Cl)cc2Cl)S1 (stereo not drawn) | -8
Cc1cccc(NC(=O)CCn2nc(C)c3c(C)n(-c4ccccc4)nc3c2=O)c1C | -4
CC(c1ccncn1)N(C)Cc1c(C(=O)N2CCCCC2)nc2sccn12 (stereo not drawn) | 3
Cc1c(/C=C2\SC(=Nc3ccc(Br)cc3)NC2=O)c2ccccc2n1C | -1
O=C1NN(c2cc(Cl)cc(Cl)c2)C(=O)/C1=C\c1ccc(F)cc1 | 85*
C=CCOc1c(Br)cc(CNc2nccs2)cc1OCC | 10
CCN(CC)CCN=CC1C(=O)N(c2c(Cl)cccc2Cl)c2ccccc21 (stereo not drawn) | 4
Cc1ccccc1C1=NC(C(F)(F)F)(C(F)(F)F)C2C(=O)NC(=O)N(c3ccc(F)cc3)C2=N1 (stereo not drawn) | 9
O=C(O)c1ccc(-c2ccc(-c3nc4sc5c(c4c(=O)[nH]3)CCCCC5)o2)cc1 | 5
CCOC(=O)C1=C(C)N=c2s/c(=C\c3cc(OC)ccc3OC)c(=O)n2C1c1ccc(OC)cc1 (stereo not drawn) | 3
CCC(C(=O)Nc1ccc(O)cc1)c1ccccc1 (stereo not drawn) | 16
COc1cccc2c1Oc1nc(-c3ccccc3)nc(SCC(=O)Nc3ccccc3)c1C2 | -6
c1ccc(-c2cc3ccc4cccc2n43)cc1 | -1
CN=c1sc(-c2cccc(C(F)(F)F)c2)c(C)n1Cc1ccccc1 | -4
CC1(C)[C@H]2CC=C(CCNC3CCN(c4ccc(C(=O)NCc5cccnc5)cc4)CC3)[C@@H]1C2 | 12
Cc1[nH][nH]c(=O)c1C(c1c(C)[nH][nH]c1=O)c1cn(Cc2ccccc2Cl)c2ccccc12 | 68*
O=C(Nc1cc(Cl)ccc1Cl)c1ccc(N2CCOCC2)cc1 | 6
CCCN1CCN(c2ccc(C(=O)NCCC3CCCCN3C)cn2)CC1 (stereo not drawn) | -3
CCCc1c(C(=O)OCC)cnc2nc(C)nn12 | 15
CCOC(=O)c1nn(-c2cccc(Cl)c2)cc1C(=O)c1nc2ccccc2s1 | 0
O=c1/c(=C/c2ccccc2O)sc2n1C(c1cccs1)C1=C(N=2)c2ccccc2CC1 (stereo not drawn) | -6
CC(C)CN1C(=O)C(Cc2ccc(-c3cccc(C(=O)O)c3)o2)=NC1=S | 28*
CC(=O)N1c2ccccc2-c2nnc(SCc3ccccc3Cl)nc2OC1c1ccc(C)o1 (stereo not drawn) | 13
Cn1c(=O)c2c(-c3ccccc3Cl)ccnc2n(C)c1=O | 5
CC1=NN(c2cc(S(=O)(=O)O)cc(C(=O)O)c2O)C(=O)C1 | 69*
